Screening results as filed in PubChem.
DT40 TDP1 no CPT: qHTS for Inhibitors of human tyrosyl-DNA phosphodiesterase 1 (TDP1): qHTS in cells in absence of CPT; DT40 Tdp1-/- hTDP1 cells, no CPT, ATP luminescence, 48 h; Potency, µM (highest dose often 46.2 µM), without a hit: top-dose activity change, negative = growth inhibition, usual class: inhibitors; hit rate 15% among 420,000; AID 686978, 2013; note: potency is the fitted concentration of half-maximal effect; nearly all actives have a fitted effect of over 55% in size
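DT40 Tdp1-/-;hTDP1 cells, no CPT (DMSO vehicle only), 400 cells/well; compounds pin-transferred; ≥48 hr, 37 °C; CellTiter-Glo 30 min RT dark, luminescence read.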
TDP1 cell CPT: growth inhibition of DT40 Tdp1-/-;hTDP1 cells with camptothecin (screen for TDP1 inhibitors); AID 686979; Potency, µM (series often up to 46.2 µM), for the others: at the highest dose activity change, negative = growth inhibition, most hits filed as inhibitors; hit rate 12% among 420,000; chicken DT40 Tdp1-/-;hTDP1 cells + 20 nM CPT, ATP luminescence, 48 h; note: potency is the fitted concentration of half-maximal effect; nearly all actives have a fitted effect of over 55% in size
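Chicken DT40 Tdp1-/- cells stably complemented with human TDP1 were seeded at 400 cells/well in medium containing 20 nM camptothecin, exposed to pin-transferred compounds, and grown at 37 °C for at least 48 hr. Viability was read as ATP luminescence.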
IL1B secr inh: inhibitors of inflammasome signaling (IL-1 beta secretion). THP-1 LPS/ATP IL-1B secretion, AlphaLISA, 16 h; hits give low values. activity change, % at 57.5 µM. hit rate 4.7% among 360,000. AID 743279; in the data active = activity change below about -50%; inconclusive = mostly about -30% to -49%
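THP-1 cells pretreated 1 hr with compounds (up to 57.5 uM final), then stimulated with LPS (250 ng/mL final) plus ATP (1.25 mM final); secreted IL-1B measured by AlphaLISA after 16 hr, decreased signal indicating inhibition.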
ELG1 DNA repair: blocks ELG1-dependent DNA repair in HEK293T cells | hit rate 2.3% among 330,000 | HEK293T ELG1-luciferase reporter, luminescence, 16 h; DNA damage induced by 5-fluorouridine | Potency, µM (top dose mostly 46.1 µM), for inactives: at the top dose activity change, negative = inhibition, usual class: inhibitors; note: potency is the fitted concentration of half-maximal effect; nearly all actives have a fitted effect of over 55% in size
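Quantitative HTS, concentration-response format. 2,000 cells/well co-treated with 5-fluorouridine and compound, 16 hr in 5% CO2 at 37 °C; ONE-Glo luminescence read after 30 min.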
RORgamma inh: inhibitors of mouse ROR gamma transcriptional activity | P51450 | Drosophila S2 Gal4-RORgamma UAS-luciferase reporter, 20 h | Potency, µM (top dose mostly 53.6 µM), for the others: at the highest dose activity change, negative = inhibition, actives largely listed as inhibitors | hit rate 5.4% among 310,000 | AID 2551; note: potency is the fitted concentration of half-maximal effect; nearly all actives have a fitted effect of over 60% in size
Target sequence (P51450 whole entry, looked up, the tested form may be a part): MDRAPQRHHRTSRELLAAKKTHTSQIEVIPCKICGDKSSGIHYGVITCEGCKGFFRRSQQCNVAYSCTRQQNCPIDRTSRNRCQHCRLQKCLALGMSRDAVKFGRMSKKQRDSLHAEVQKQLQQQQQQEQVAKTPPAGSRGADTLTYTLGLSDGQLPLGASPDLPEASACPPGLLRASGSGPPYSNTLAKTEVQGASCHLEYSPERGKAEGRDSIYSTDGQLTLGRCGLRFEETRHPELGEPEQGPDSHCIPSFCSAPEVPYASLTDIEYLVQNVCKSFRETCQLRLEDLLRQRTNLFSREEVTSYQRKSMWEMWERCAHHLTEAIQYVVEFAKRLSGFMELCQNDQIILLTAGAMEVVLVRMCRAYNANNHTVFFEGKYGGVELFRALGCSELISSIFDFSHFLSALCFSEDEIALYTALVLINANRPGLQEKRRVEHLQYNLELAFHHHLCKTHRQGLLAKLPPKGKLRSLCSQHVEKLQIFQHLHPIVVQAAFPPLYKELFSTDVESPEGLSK
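Drosophila Schneider cells stably carrying a metallothionein-driven Gal4 DBD–ROR gamma fusion and a UAS-Photinus luciferase reporter were exposed to compound for 1 hr, then induced with copper sulfate (700 uM final) for 20 hr at ambient temperature before luminescence reading.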
Gal4-VP16 FLuc: counter-screen for ROR gamma inhibitors: Gal4-VP16 reporter. Drosophila S2 Gal4-VP16 UAS-luciferase, luminescence, 20 h. Potency, µM (highest dose often 53.6 µM), for inactives: at the highest dose activity, negative = inhibition, most hits filed as inhibitors. hit rate 3.5% among 310,000;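 note: Gal4-VP16 expression switched on by copper sulfate through the metallothionein promoter; potency is the fitted concentration of half-maximal effect; nearly all actives have a fitted effect of over 50% in size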
Active calls of the source: *; ? = inconclusive; nt = no result shown; [ ] = another dose, or the depositor's remark. This is a sample that favours compounds with a hit; in the whole collection about 21% have one here. Unless noted, calls come from the whole dose curve; as a rule, active = well fitted curve in the direction sought with a large enough effect; inconclusive = small, poorly fitted or top-dose-only effect, or another doubt; inactive = no such curve, though single readings can be large; an effect the other way counts as inactive or inconclusive. % is set by controls: 0 for no effect and ±100 for the full control effect.

SMILES | DT40 TDP1 no CPT | TDP1 cell CPT | IL1B secr inh | ELG1 DNA repair | RORgamma inh | Gal4-VP16 FLuc
CCC(=O)c1ccc(OCC(=O)c2ccc3c(c2)NC(=O)CO3)cc1 | -21% | -15% | -2 | -14% | 19% | 0%
Fc1ccc(-c2cc3nc(-c4ccccc4)cc(N4CCOCC4)n3n2)cc1 | 23µM* | 13µM* | -3 | ? | -6% | -12%
CCOc1c(Cl)cc(/C=C/C(=O)N(CC)CC(=O)Nc2ccc(NC(C)=O)cc2)cc1OC | ? | 8% | -21 | 15µM* | nt | nt
Cc1cc(C)nc(N2CCCC(C(=O)NCC(c3ccccc3)c3ccccc3)C2)n1 (stereo not given) | ? | ? | 58 | 23µM* | 15% | -16%
CC1(CC(=O)N/N=C/c2cc3c(cc2Br)OCO3)OCCO1 | 8% | 11% | ? | 10% | -16% | 0%
COC(=O)c1sc(S(=O)(=O)Nc2ccc(C)c(C)c2)c(C(=O)OC)c1C | ? | ? | 18 | 15% | 37% | ?
CNc1nc(Cl)nc2c1ncn2CC(COC(=O)C(C)(C)C)COC(=O)C(C)(C)C | nt | nt | nt | nt | 4% | -11%
CCOC(=O)c1cccc(Nc2nc(C(=O)OCC)nc3ccccc23)c1 | 3.3µM* | 4.1µM* | nt | nt | nt | nt
COc1ccccc1C(=O)Nc1cc2c(cc1N1CCCC1)n(C)c(=O)c(=O)n2C | ? | -1% | nt | nt | nt | nt
CN1CCN(c2ncncc2-c2ccccc2Cl)CC1 | 0% | 8% | nt | nt | -2% | 12%
CC(C)C[C@@H](CN1CCC[C@@H]1CN1C(=O)C(=O)NC[C@@H]1Cc1ccccc1)N1C[C@H](Cc2ccc(O)cc2)N(CC2CCCCC2)C(=O)C1=O | ? | ? | -75* | nt | nt | nt
O=C(NCc1ccccc1C(F)(F)F)c1cccc2c1C(=O)c1ccc(N3CCC(N4CCCCC4)CC3)cc1S2(=O)=O | 3.7µM* | 2.3µM* | -103* | nt | nt | nt
Cc1cc(CSc2ccccc2)ccc1NC(=O)c1ccc(Cl)c([N+](=O)[O-])c1 | ? | ? | ? | 1% | -2% | -10%
Cc1ccc2c(=O)n3c(nc2c1)C(Cc1ccc(O)cc1)NC(=O)c1cccnc1-3 (stereo not given) | ? | -5% | 11 | nt | nt | nt
COC(=O)CC1Oc2ccc(C)cc2-n2cc(-c3ccc(C)cc3)nc21 (stereo not given) | 13µM* | 16µM* | nt | nt | nt | nt
COc1cccc(-c2nc(NCCN3CCOCC3)c3ccccc3n2)c1 | ? | ? | nt | nt | 10% | 5%
O=C(C1COc2ccccc2O1)N1CCN(c2nc3c(F)cc(F)cc3s2)CC1 (stereo not given) | 15µM* | 21µM* | -23 | -27% | nt | nt
COc1cccc(OCCSc2nc3ccccc3c(=O)[nH]2)c1 | 21µM* | -4% | 24 | -6% | 39% | 3%
CCCn1c(NC(=O)C2CCN(S(=O)(=O)c3cccs3)CC2)nc2ccccc21 | 16µM* | 15µM* | ? | 0% | 1.4µM* | 4.5µM*
CCOc1ccc(C2=NC(c3ccncc3)=Nc3ccc(C)cc3N2)cc1OCC | 18µM* | ? | nt | nt | nt | nt
CN(C(=O)c1cccc(NC(=O)Cc2ccc(NC(=O)C3CCCN(C(=O)C4CC4)C3)cc2)c1)C1CCC1 (stereo not given) | 5% | 7% | 12 | nt | nt | nt
Nc1c2c(nc3ccc(Br)cc13)N(C1CCCCC1)CC2 | nt | nt | nt | 6% | -8% | -5%
COc1cc(C(c2c(C)[nH][nH]c2=O)c2c(C)[nH][nH]c2=O)ccc1OCc1ccc([N+](=O)[O-])cc1 | ? | ? | -28 | ? | 6.3µM* | ?
CCCC(=O)N1CCC1(C)C(=O)Nc1cccc(OC(C)C)c1 (stereo not given) | ? | -23% | 6 | nt | nt | nt
COc1ccc(N(Cc2cccs2)C(=O)c2ccc(OCC(C)C)cc2)cc1 | 21µM* | ? | nt | nt | nt | nt
SMILES | DT40 TDP1 no CPT | TDP1 cell CPT | IL1B secr inh | ELG1 DNA repair | RORgamma inh | Gal4-VP16 FLuc
Oc1ccccc1C(=S)N1CCN(c2cccc(Cl)c2)CC1 | ? | 23µM* | -97* | -4% | -37% | 4%
CCN(c1ccccc1)S(=O)(=O)c1ccc(F)c(C(=O)O)c1 | -11% | -9% | 14 | 5% | 13% | -9%
Cc1noc(/C=C/N(C)C)c1S(=O)(=O)N(C)Cc1ccc(F)cc1 | ? | ? | -3 | 7% | -26% | 4%
Cc1ccc(Cl)cc1NC(=O)CN1C=NS(=O)(=O)c2ccccc21 | -7% | -3% | nt | nt | nt | nt
CN1CCN(CC(=O)Nc2nc3c(s2)CCCC3)CC1 | -19% | -19% | 36 | ? | -11% | 2%
O=C1c2cccc3c2[C@H](CCC3)CN1[C@@H]1CN2CCC1CC2 | 15µM* | 17µM* | nt | nt | nt | nt
Cc1ccc(S(=O)(=O)N2CCN(C(=O)CN3C(=O)NC(C)(c4ccc5ccccc5c4)C3=O)CC2)cc1 (stereo not given) | ? | ? | -12 | nt | nt | nt
CCCCN(C(=O)C1CCC(CNS(=O)(=O)c2cccc3nsnc23)CC1)c1ccccc1 (stereo not given) | 21µM* | ? | nt | nt | nt | nt
O=C(Nc1ccc([N+](=O)[O-])cc1)Nc1ccon1 | 0.33µM* | 0.41µM* | 0 | 3% | 13% | -1%
C[C@H](NC(=O)c1nc[nH]c1C(=O)N[C@@H](CCCCN)C(=O)OC(C)(C)C)C(=O)OCc1ccccc1 | -15% | -6% | 2 | 15% | nt | nt
COc1ccc(C)cc1NC(=O)CCn1nc(C)cc1C | ? | -27% | nt | nt | nt | nt
Cc1nc2cc(NC(=O)[C@@H]3C[C@@H](Sc4ccccn4)CN3C3CCCCCC3)ccc2s1 | 1% | 15%[9.04 µM] | nt | nt | nt | nt
CCC(c1nnnn1-c1c(C)cccc1C)N1CCN(c2ccc(C(F)(F)F)cc2[N+](=O)[O-])CC1 (stereo not given) | -58% | ? | ? | nt | nt | nt
COc1ccc(CCNC(=O)Nc2ccccc2[N+](=O)[O-])cc1 | ? | 4% | 8 | ? | 4% | ?
O=C(O)C1CSC(CCc2ccccc2)N1 (stereo not given) | -2% | 2% | 8 | -2% | -2% | 0%
